# Assay results reported in PubChem BioAssay AID449762 (Southern Research Specialized Biocontainment Screening …, 2010).
# Among all 330,000 compounds or so, about 1,900 (0.58%) were called active. Inconclusive results (about 4%) are left out. Rule as the data show it: inconclusive = inhibition above about 70% without an active follow-up result; inactive = below that. These entries were drawn from the full list. Results with a measured potency or affinity are listed apart.
# Experiment: M. tuberculosis growth inhibition, HTS (AID 449762);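 also: bacterial growth assessed after seven days of incubation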
# Settings: M. tuberculosis H37Rv growth inhibition, 7H9 media; at 25 µM; active compounds read high
row,Compound,inhibition
1,COc1ccccc1Nc1nc(-c2sc(NC(=O)CC(C)C)nc2C)cs1,1.91% (inactive)
2,Cc1nc(NC(=O)c2ccccc2)sc1-c1csc(Nc2ccc(Cl)cc2Cl)n1,6.01% (inactive)
3,Cc1ccc(C(C)C)c(OCC(=O)Nc2ccc(N3CCN(S(C)(=O)=O)CC3)cc2)c1,-4.74% (inactive)
4,CCCCCCSc1ccc([C@H]2N[C@@](CC(C)C)(C(=O)OC)[C@H]3C(=O)N(CC)C(=O)[C@@H]23)cc1,-1.98% (inactive)
5,COc1cc(NC(=S)NCCc2ccccc2)c(OC)cc1NC(=O)CC(C)C,-2.92% (inactive)
6,CN1C(=S)SC(N(O)C(=O)Nc2cccc3ccccc23)C1(C)C (stereo not given),3.28% (inactive)
7,CN1C(=S)SC(N(O)C(=O)Nc2ccccc2)C1(C)C (stereo not given),-1.59% (inactive)
8,CC1=CSC2=NS(=O)(=O)CCN12,-1.32% (inactive)
9,COCCCNC(=O)c1c[nH]c2ccc(S(=O)(=O)N3CCC4(CC3)OCCO4)cc2c1=O,-4.78% (inactive)
10,COc1ccc(-c2nnn(CC(=O)NC(=O)NC3CCCCC3)n2)cc1OC,-0.345% (inactive)
11,O=C(Cn1nnc(-c2cccs2)n1)OC1CCCCC1,4.15% (inactive)
12,O=C(NC(=S)NC1CCS(=O)(=O)C1)c1ccccc1 (stereo not given),-12% (inactive)
13,Cc1c(C(=O)N2CCC3(CC2)OCCO3)sc2ncnc(N3CCc4ccccc4C3)c12,-0.89% (inactive)
14,CC(C)CCn1nnnc1C(c1ccccc1)N1CCN(C)CC1 (stereo not given),5.26% (inactive)
15,O=C(CNS(=O)(=O)c1cccs1)N1CCN(c2ccccn2)CC1,4.15% (inactive)
16,O=C(C1CCN(c2nnc(-n3cccc3)s2)CC1)N1CCOCC1,-4.62% (inactive)
17,CCOC(=O)N1CCN(C(=O)C2CCN(c3nnc(-n4cccc4)s3)CC2)CC1,-4.54% (inactive)
18,CC1=NN(C(N)=S)C(=O)C1N=Nc1ccc(S(N)(=O)=O)cc1 (stereo not given),0.37% (inactive)
19,CC1=NN(C(N)=S)C(=O)C1N=Nc1ccc(Br)cc1 (stereo not given),58.6% (inactive)
20,Cc1ccc(S(=O)(=O)Nc2ccc3ccccc3n2)cc1,0.36% (inactive)

row,Compound,inhibition
1,COc1ccccc1-c1cc2nc(C)c(CCC(=O)NC(C)CCc3ccco3)c(C)n2n1 (stereo not given),2.39% (inactive)
2,Cc1nc2cc(-c3cccc(F)c3)nn2c(C)c1CCC(=O)NC(C)CCc1ccco1 (stereo not given),-9.87% (inactive)
3,O=c1cc(O)nc(SCc2ccc(Cl)cc2)[nH]1,-0.2% (inactive)
4,COc1cc(-c2nnc(CSc3nnc(N)s3)o2)cc(OC)c1OC,-0.69% (inactive)
5,Cc1nc(-n2nnc3ccccc32)c2c3c(sc2n1)CCCC3,4.15% (inactive)
6,Cc1cc(=O)n2[nH]c(C)c(-c3ccc(Cl)cc3)c2n1,-1.1% (inactive)
7,CCCc1cc(=O)n2[nH]c(C)c(-c3ccc(OC)cc3)c2n1,35.8% (inactive)
8,Cc1cc(NC(=O)Cn2nnc(-c3ccccc3NC(=O)c3ccccc3F)n2)no1,-4.78% (inactive)
9,CCCc1nc(Nc2nc3ccccc3o2)nc(C)c1C(=O)OCC,-21.6% (inactive)
10,CCOC(=O)c1cnc(Nc2nc3ccccc3o2)nc1CSc1ncccn1,0.71% (inactive)
11,Cc1nnc(SCC(=O)N(Cc2ccccc2)C(C)(C)C)[nH]c1=O,3.28% (inactive)
12,O=C1c2ccccc2C(=O)N1Cc1ccc2c(c1)OCO2,4.9% (inactive)
13,CC(C(=O)NC1CCCC1)N1C(=O)c2cccc3cccc1c23 (stereo not given),-3.8% (inactive)
14,CCOC(=O)c1cnc(-n2nc(C)cc2C)nc1Nc1cccc(C(=O)O)c1,19.4% (inactive)
15,CCOC(=O)c1cnc(-n2nc(C)cc2C)nc1Nc1ccc(O)cc1,-2.03% (inactive)
16,COc1ccc(CN2CCn3ncc(C(=O)Nc4cccc(C)c4)c3C2=O)cc1,3.51% (inactive)
17,COc1ccc(C(CNC(=O)C2CC2)N(C)C)cc1 (stereo not given),-15.1% (inactive)
18,CCSc1nnc(C)n1-c1ccc(C(=O)O)cc1,-3.32% (inactive)
19,O=C1c2ccc(-c3nc4ccccc4o3)cc2C(=O)N1Cc1cccnc1,6.12% (inactive)
20,CCc1ccc(OCC(=O)Nc2ccc(-c3nc4ccccc4o3)c(O)c2)cc1,-3.85% (inactive)

row,Compound,inhibition
1,CC(C)NC(=O)c1ccc(-n2c(=S)[nH]c3ccccc3c2=O)cc1,-2.47% (inactive)
2,CCN(CC)S(=O)(=O)c1ccc(N2CCCC2)c(NC(=O)c2nn(C)c(=O)c3ccccc23)c1,-4.45% (inactive)
3,CCN(CC)S(=O)(=O)c1ccc2[nH]cc(C(=O)NCCc3ccccc3)c(=O)c2c1,4.1% (inactive)
4,CCN(CC)S(=O)(=O)c1ccc2[nH]cc(C(=O)NCCN3CCCCCC3)c(=O)c2c1,-8.55% (inactive)
5,CCN(C(=O)c1cc(Cl)ccc1OC)c1ccccc1,-7.73% (inactive)
6,CCOC(=O)C1=C(C)C(c2cccc(Oc3ccccc3)c2)NC(=S)N1 (stereo not given),10.7% (inactive)
7,COc1ccc(-c2csc(NS(=O)(=O)c3ccc([N+](=O)[O-])cc3)n2)cc1,1.1% (inactive)
8,c1ccc(-c2nccc(-c3ccco3)n2)nc1,58.2% (inactive)
9,Cc1ccc(-n2c3nc(=O)n(C)c(=O)c-3cc3ccccc32)cc1,10.4% (inactive)
10,COc1ccc(-c2nc(-c3ccccn3)ncc2S(C)(=O)=O)cc1,-1.3% (inactive)
11,Cc1ccccc1-n1c2nc(=O)n(C)c(=O)c-2cc2ccccc21,0.96% (inactive)
12,Cc1ccc(NC(=O)CSc2nc(=O)n(CCN3CCOCC3)c3c2CCCC3)cc1,-2.61% (inactive)
13,CCCS(=O)(=O)N1CCC(C(=O)NCCc2ccccc2)CC1,4.73% (inactive)
14,CCc1cc(/C(Cc2ccccn2)=N\O)c(O)cc1O,-0.69% (inactive)
15,CCc1cc(C(=O)Cc2ccccn2)c(O)cc1O,-1.89% (inactive)
16,CC(/C=C\c1ccccc1)=C/C(=O)O,-1.86% (inactive)
17,CC(/C=C/c1ccc(C)o1)=C\C(=O)O,8.65% (inactive)
18,N#CC(C(=O)O)=C1CCCC1,-4.52% (inactive)
19,COc1ccc(COc2cc(-c3cccc(OC)c3)nc3ccc(NC(=O)c4ccc(Cl)cc4)cc23)cc1,56.2% (inactive)
20,COc1ccc(COc2cc(-c3cccc(OC)c3)nc3ccc(NC(=O)c4ccc(N(C)C)cc4)cc23)cc1,-16.9% (inactive)
